Records with an inconclusive call do not appear. Active and inactive are the calls of the source. Unless noted, calls come from the whole dose curve; as a rule, active = well fitted curve in the direction sought with a large enough effect; inconclusive = small, poorly fitted or top-dose-only effect, or another doubt; inactive = no such curve, though single readings can be large; an effect the other way counts as inactive or inconclusive.
Legend:
CP315 = experiment: qHTS profiling for inhibitors of Plasmodium falciparum proliferation (AID 504749); note: nearly all actives have a fitted effect of over 60% in size; settings: P. falciparum in erythrocytes, SYBR Green DNA, 72 h; series mostly up to 28.7 µM
Outline: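 Quantitative HTS: compounds pinned into medium, infected erythrocytes added (0.3% parasitemia, 2.5% hematocrit), 72 h culture at 37 C under 5% CO2. Saponin/Triton lysis with SYBR Green I, overnight RT, then fluorescence read.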

[1] = molecular target: Guanine nucleotide-binding protein G(i) subunit alpha-1 (Homo sapiens) (UniProt P63096); experiment: qHTS Assay for Inhibitors of RGS12 GoLoco Motif Activity (Green Fluorophore) (AID 879);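 note: negative values mean loss of peptide binding seen as reduced polarization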
Sequence of Guanine nucleotide-binding protein G(i) subunit alpha-1 (Homo sapiens) (P63096 whole entry, looked up): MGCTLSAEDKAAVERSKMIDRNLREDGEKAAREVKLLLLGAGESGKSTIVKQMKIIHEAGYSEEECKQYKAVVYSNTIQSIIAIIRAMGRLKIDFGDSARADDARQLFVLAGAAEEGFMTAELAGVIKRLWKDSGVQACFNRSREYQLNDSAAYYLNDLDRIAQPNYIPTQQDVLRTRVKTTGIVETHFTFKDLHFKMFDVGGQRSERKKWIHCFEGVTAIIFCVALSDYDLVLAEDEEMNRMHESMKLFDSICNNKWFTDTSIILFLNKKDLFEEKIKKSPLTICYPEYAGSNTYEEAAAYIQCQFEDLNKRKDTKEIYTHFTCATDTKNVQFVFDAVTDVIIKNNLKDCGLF
Outline: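 A drop in FITC polarization marked displacement of the FITC-tagged RGS12 GoLoco peptide (10 nM) from Gαi1 (50 nM). Compounds were incubated 10 min at room temperature in Tris pH 7.5 buffer containing 150 mM NaCl, 0.1 mM GDP and 0.05% NP40; unlabeled peptide titration served as control.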

[2] = qHTS Assay for Identification of Small Molecule Agonists for Thrombopoietin (TPO) Signaling Pathway (AID 917)
Outline: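 Cell-based luciferase reporter screen. Mouse Ba/F3 line stably expressing human TPO receptor; IL-3 removed overnight before plating. Co-treatment with compound and EC50 TPO (26 pM), 24 hrs at 37 C, then luminescence.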

[3] = molecular target: Muscarinic acetylcholine receptor M1 (Rattus norvegicus) (UniProt P08482); experiment: qHTS Assay for Antagonists of Acetylcholine Muscarinic M1 Receptor: Kinetic Measurement of Intracellular Calcium Response (AID 943);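 note: Fluo-4 calcium signal as peak divided by basal fluorescence over 4 min; nearly all actives have a fitted effect of over 75% in size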
Sequence of Muscarinic acetylcholine receptor M1 (Rattus norvegicus) (P08482 whole entry, looked up): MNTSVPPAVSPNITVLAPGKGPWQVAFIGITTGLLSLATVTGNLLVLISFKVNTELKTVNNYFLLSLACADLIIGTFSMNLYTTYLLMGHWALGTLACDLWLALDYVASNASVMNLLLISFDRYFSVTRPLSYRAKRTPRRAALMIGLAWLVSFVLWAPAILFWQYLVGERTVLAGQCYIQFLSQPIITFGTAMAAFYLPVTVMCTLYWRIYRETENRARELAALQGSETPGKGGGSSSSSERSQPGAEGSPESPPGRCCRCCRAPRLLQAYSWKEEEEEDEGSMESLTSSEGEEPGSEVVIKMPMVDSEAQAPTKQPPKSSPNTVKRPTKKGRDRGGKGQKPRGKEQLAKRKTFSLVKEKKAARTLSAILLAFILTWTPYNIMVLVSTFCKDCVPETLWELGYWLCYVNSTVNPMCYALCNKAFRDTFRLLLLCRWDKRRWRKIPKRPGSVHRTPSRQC
Outline: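 Antagonism is measured as inhibition of the carbachol-evoked calcium rise in CHO cells transfected with rat M1. Cells are dye-loaded, exposed to compound for 10 min, then stimulated with 100 nM carbachol (EC80).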

[4] = molecular target: Muscarinic acetylcholine receptor M1 (Rattus norvegicus) (UniProt P08482); experiment: qHTS Assay for Antagonists of Acetylcholine Muscarinic M1 Receptor: Measurement of IP-One Response (AID 944); note: nearly all actives have a fitted effect of over 75% in size
Outline: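 Antagonist mode with rat M1 receptor transfected into CHO cells. Compound is added first for 10 min, carbachol at its EC80 follows for 30 min, and lysis reagents then allow TR-FRET detection of accumulated IP1.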

[5] = molecular target: Pyruvate kinase (Leishmania mexicana) (UniProt Q27686); experiment: qHTS Validation Assay for Inhibitors of Leishmania Mexicana Pyruvate Kinase (AID 945)
Sequence of Pyruvate kinase (Leishmania mexicana) (Q27686 2-499 E452W): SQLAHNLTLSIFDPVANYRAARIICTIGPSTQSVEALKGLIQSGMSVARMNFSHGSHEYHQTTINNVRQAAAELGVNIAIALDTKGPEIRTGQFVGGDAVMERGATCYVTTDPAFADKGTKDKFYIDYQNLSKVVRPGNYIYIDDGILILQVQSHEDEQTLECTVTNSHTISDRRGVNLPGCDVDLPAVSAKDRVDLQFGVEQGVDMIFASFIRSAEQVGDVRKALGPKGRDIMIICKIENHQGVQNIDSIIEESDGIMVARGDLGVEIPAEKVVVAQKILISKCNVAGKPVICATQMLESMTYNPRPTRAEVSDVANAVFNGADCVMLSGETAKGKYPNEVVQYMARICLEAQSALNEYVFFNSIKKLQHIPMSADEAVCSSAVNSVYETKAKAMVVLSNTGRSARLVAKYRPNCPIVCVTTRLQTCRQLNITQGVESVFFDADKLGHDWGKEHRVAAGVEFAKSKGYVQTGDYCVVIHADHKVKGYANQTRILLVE
Outline: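 Eight-point qHTS titrations; enzyme 0.2 nM LmPYK (E451W mutant); substrates 0.5 mM PEP, 0.1 mM ADP; 7 mM MgCl2; 1 h room temperature; PKLight luminescence normalized to neutral control.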

[6] = molecular target: Pyruvate kinase PKM (Homo sapiens) (UniProt P14618); experiment: qHTS Assay for Activators of Human Muscle Pyruvate Kinase (AID 954; active = well fitted curve in the direction sought with a large enough effect, not every such curve was filed as active)
Sequence of Pyruvate kinase PKM (Homo sapiens) (P14618 whole entry, looked up): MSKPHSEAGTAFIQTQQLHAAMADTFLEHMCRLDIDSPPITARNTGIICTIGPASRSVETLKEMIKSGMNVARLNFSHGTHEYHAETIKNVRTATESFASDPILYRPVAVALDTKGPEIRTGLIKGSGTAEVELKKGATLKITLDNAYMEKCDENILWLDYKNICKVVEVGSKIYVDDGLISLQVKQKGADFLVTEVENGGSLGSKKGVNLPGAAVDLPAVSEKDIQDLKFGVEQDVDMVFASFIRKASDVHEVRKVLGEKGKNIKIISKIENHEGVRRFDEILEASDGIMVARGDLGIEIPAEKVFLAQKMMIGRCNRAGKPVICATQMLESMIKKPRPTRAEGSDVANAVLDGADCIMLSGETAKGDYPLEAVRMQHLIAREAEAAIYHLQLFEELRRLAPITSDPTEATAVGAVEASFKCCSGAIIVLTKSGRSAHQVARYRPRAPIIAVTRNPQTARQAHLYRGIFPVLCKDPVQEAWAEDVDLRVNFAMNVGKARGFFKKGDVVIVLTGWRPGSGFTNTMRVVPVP
Outline: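 Screening used highly purified human pyruvate kinase M2 under submaximal activity, with PEP at its Km and ADP below Km. After an hour at room temperature, ATP was read by luciferase luminescence.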

[7] = molecular target: Alpha-galactosidase A (Homo sapiens) (UniProt P06280); experiment: Counterscreen for Glucocerebrosidase Inhibitors: qHTS Assay for Human alpha-Galactosidase at pH 4.5 (AID 992)
Sequence of Alpha-galactosidase A (Homo sapiens) (P06280 whole entry, looked up): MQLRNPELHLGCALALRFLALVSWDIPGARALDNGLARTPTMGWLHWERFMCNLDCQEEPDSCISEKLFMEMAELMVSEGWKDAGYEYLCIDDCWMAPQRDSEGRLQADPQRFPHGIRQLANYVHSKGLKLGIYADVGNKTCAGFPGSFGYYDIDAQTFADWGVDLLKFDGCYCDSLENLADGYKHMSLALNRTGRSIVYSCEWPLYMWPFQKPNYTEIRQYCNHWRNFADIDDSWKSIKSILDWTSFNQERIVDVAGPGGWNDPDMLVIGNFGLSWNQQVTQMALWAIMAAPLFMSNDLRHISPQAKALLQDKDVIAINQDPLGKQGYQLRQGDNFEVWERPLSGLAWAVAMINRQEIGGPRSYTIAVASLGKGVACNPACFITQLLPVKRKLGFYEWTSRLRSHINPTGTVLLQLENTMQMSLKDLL
Outline: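 Each compound is preincubated briefly with 2 nM enzyme before substrate addition (80 uM); plates then sit 20 min at ambient temperature, are quenched with 1M NaOH/1M glycine, and read fluorometrically.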

[8] = molecular target: alpha-glucosidase (Oryza sativa, rice) (UniProt Q653V4); experiment: Counterscreen for Glucocerebrosidase Inhibitors: qHTS Assay for Rice alpha-Glucosidase at pH 5.0 (AID 997)
Outline: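 Endpoint fluorogenic assay at pH 5.0: compounds (0.7 nM to 77 uM) titrated against 4 nM rice enzyme and 400 uM 4-MU-alpha-glucoside for 20 min at room temperature; NaOH/glycine stop, read ex 365/em 440 nm, Hill-fitted AC50.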

Measured: Potency

CC1(C)S[C@@H]2[C@H](NC(=O)Cc3ccccc3)C(=O)N2[C@@H]1C(=O)O
inactive: CP315

C[C@H](CCC(=O)O)[C@H]1CC[C@@H]2[C@H]3[C@@H](C[C@@H](O)[C@]21C)[C@]1(C)CC[C@H](O)C[C@@H]1C[C@@H]3O
inactive: CP315

C[C@H](Oc1ccc(Oc2cnc3ccc(Cl)cc3n2)cc1)C(=O)O
not listed: CP315
inactive: all other assays above

Reference: PubChem BioAssay (NCATS)
